From PubChem BioAssay AID588852 (The Scripps Research Institute Molecular Screening Center, 2011)
Screen size: about 360,000 compounds; about 4,600 (1.3%) were called active. The sample holds actives, similar compounds and a random draw of the others, so the mix is not that of the screen.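 How the source made its calls: active means percent inhibition above its own plate's cutoff, namely the mean of that plate's compound wells plus 3 SD; inactive means the rest.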

These compounds were tested against Muscarinic acetylcholine receptor M1 (Homo sapiens) (UniProt P11229) (assay: human M1 muscarinic receptor antagonists, primary screen, CHO-K1 cells, Fluo-8 calcium fluorescence, 1536-well (AID 588852;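 further: peak over basal fluorescence ratio during 140 s after agonist addition; 0% = ACh EC80 plus DMSO and 100% = DMSO alone without agonist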)). Details: CHO-K1 hM1, Fluo-8 calcium fluorescence, ACh EC80 antagonist; at 3 µM; stronger effect = higher value.
Sequence of Muscarinic acetylcholine receptor M1 (Homo sapiens) (P11229 whole entry, looked up): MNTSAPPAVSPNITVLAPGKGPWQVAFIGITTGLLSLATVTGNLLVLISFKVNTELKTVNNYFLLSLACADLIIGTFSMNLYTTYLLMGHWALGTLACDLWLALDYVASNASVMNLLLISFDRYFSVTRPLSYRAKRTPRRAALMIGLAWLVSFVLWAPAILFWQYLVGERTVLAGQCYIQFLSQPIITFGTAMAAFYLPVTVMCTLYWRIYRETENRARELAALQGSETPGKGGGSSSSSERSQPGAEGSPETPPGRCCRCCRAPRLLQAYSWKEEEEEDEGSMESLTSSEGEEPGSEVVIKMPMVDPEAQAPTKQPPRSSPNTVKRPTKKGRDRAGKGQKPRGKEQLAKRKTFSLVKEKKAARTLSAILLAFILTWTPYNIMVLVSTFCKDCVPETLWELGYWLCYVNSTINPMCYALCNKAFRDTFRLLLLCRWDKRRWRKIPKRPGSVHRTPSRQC

| Compound | inhibition |
| --- | --- |
| CCc1ccc([C@@H]2CC(=O)[C@@H]3CN(S(=O)(=O)c4ccc(C)cc4)[C@H](c4ccc(Cl)cc4)C[C@@H]3N2S(=O)(=O)c2ccc(C)cc2)cc1 | -3.63% (inactive) |
| CCC(C)(C)c1ccc(Oc2ccc(NC(=O)COC(=O)C3=COCCO3)cc2)cc1 | 24.8% (active) |
| COC(=O)CCCCC1=CCC2C(=O)C=C(O)C2C1 (stereo not given) | 4.53% (inactive) |
| Nc1nc2c(ncn2[C@@H]2O[C@H](CNCc3ccc(OCCCN4CCOCC4)cc3)[C@@H](O)[C@H]2O)c(=O)[nH]1 | -12.3% (inactive) |
| CSCCC(c1nnnn1Cc1ccccc1)N1CCN(C/C=C/c2ccccc2)CC1 (stereo not given) | -4.53% (inactive) |
| CN(Cc1ccc(C(F)(F)F)cc1)C(=O)[C@H]1O[C@@H](n2cnc3c(N)ncnc32)[C@H](O)[C@@H]1O | -26% (inactive) |
| Cc1sc2ccccc2c1CNC[C@H]1O[C@@H](n2ccc(=O)[nH]c2=O)[C@H](O)[C@@H]1O | -6.07% (inactive) |
| Cc1ccccc1N(C(=O)CNC(=O)c1cccs1)C(C(=O)NC1CCCC1)c1ccncc1 (stereo not given) | -4.08% (inactive) |
| Cc1cc(NC(=O)COC(=O)c2ccc(F)c(S(=O)(=O)N3CCOCC3)c2)no1 | -35% (inactive) |
| c1ccc2c(c1)CSc1sccc1C2=C1CCNCC1 | 99.6% (active) |
| COc1cccc(/C=N/Nc2cc(C)nc(-c3ccccc3O)n2)c1O | 37% (active) |
| Cc1nc(-c2ccc(F)cc2)c(CC(=O)Nc2cccc(S(=O)(=O)N3CCOCC3)c2)s1 | 0.85% (inactive) |
| CC(C)Cc1ccc(-c2cc3nc(NCc4cccc(Cl)c4)ccn3n2)cc1 | -8.68% (inactive) |
| COc1ccc(C(=O)NN2C(=O)C3C(c4ccccc4)C=CC(c4ccccc4)C3C2=O)cc1 (stereo not given) | 27.3% (active) |
| O=C(NCCN1CCOCC1)c1ccc2c(c1)N(Cc1cccc(Cl)c1)C(=O)c1ccccc1S2(=O)=O | -3.27% (inactive) |
| CCOC(=O)c1ccc(N2C(=O)CC(N3CCN(C(=O)c4ccccc4)CC3)C2=O)cc1 (stereo not given) | -7.68% (inactive) |
| Cc1nn(-c2ccccc2)nc1C(=O)OCC(=O)N1CCCCC1C (stereo not given) | 3.01% (inactive) |
| Nc1c(C(=O)c2cccs2)sc2nsc(SCCN3CCCCC3)c12 | 44.1% (active) |
| CCOC(=O)N1CCN(C(=O)c2nn(-c3ccc(C)cc3)c(=O)c3c2c2ccccc2n3C)CC1 | 3.41% (inactive) |
| CC1(C)Cc2c(sc3nc4n(c(=N)c23)CCCCC4)CO1 | 53.3% (active) |
| CN(C)Cc1c(C(=O)N/N=C/c2ccccc2OCc2ccc(F)cc2)nnn1-c1nonc1N | -17.7% (inactive) |
| Cc1cccc(OCC(=O)OCC(=O)Nc2ccc(Cl)cn2)c1 | -3.17% (inactive) |
| NC(=O)CC[C@@H]1NC(=O)[C@@H]2CCCN2C(=O)c2cc([N+](=O)[O-])cc(F)c2NCCC[C@@H](C(N)=O)NC1=O | -13.1% (inactive) |
| COc1cccc(CN(C)CC(O)COC(c2ccccc2)c2ccccc2C)c1 (stereo not given) | 16.4% (inactive) |
| CCCCN1C(N)=NC[C@@H]1Cc1ccccc1 | -1.32% (inactive) |
